{"source": "the supplement of paper PMC9399229", "note": "Where “and” joins values, the source holds several entries; their conditions need not be identical. Equal values may be shown once. Where a name gives a salt, the structure may show the parent alone. The full ranking holds about 1,900 compounds; the median of “relative cell viability (CellTiter-Glo), compound plus cabozantinib, relative to the cabozantinib arm (arm median 1.05; reference not stated)” is about 1.1, and the lowest 2% start at about 0.15. The sample as a whole holds a higher share of the lowest values than the screen did.", "data": [{"system": "Hep3B", "experiment": "relative cell viability (CellTiter-Glo), compound plus cabozantinib, relative to the cabozantinib arm (arm median 1.05; reference not stated) (fraction); higher = more viable cells (less growth inhibition)", "conditions": "cabozantinib 2 µM; 4 days", "values": [{"smiles": "COc1ccc(C(=O)Nc2sc3c(c2C(N)=O)CCCC3)cc1OC", "relative cell viability": 1.03}, {"smiles": "Cc1ccc(NC(=O)C2(c3ccc4c(c3)OC(F)(F)O4)CC2)nc1-c1cccc(C(=O)O)c1", "note": "[VX-809 (Lumacaftor)]", "relative cell viability": 0.168}, {"smiles": "CN(C)CCOc1ccc(/C(=C(/CCCl)c2ccccc2)c2ccccc2)cc1", "note": "[Toremifene Citrate]", "relative cell viability": 1.06}, {"smiles": "CC(C)C[C@H](NC(=O)[C@H](Cc1ccccc1)NC(=O)c1cnccn1)B(O)O", "note": "[Bortezomib (PS-341)]", "relative cell viability": 0.396}, {"smiles": "O=C(O)CCNC(=O)c1ccccc1", "note": "[Betamipron]", "relative cell viability": 0.99}, {"smiles": "CN(NC(=O)CC(=O)NN(C)C(=S)c1ccccc1)C(=S)c1ccccc1", "note": "[Elesclomol (STA-4783)]", "relative cell viability": 0.00669}, {"smiles": "O=C(O)c1ccccc1", "note": "[Benzoic Acid]", "relative cell viability": 1.12}, {"smiles": "O=C(NC[C@H](O)CN1CCc2ccccc2C1)c1cc(NC2COC2)ncn1", "relative cell viability": 1.13}, {"smiles": "OC[C@H]1OC(O)[C@H](O)[C@@H](O)[C@@H]1O", "note": "(some centres undefined) [Dextrose]", "relative cell viability": 1.01}, {"smiles": "CC(C)CC(=O)Nc1n[nH]c2c1CN(C(=O)C1CCN(C)CC1)C2(C)C", "relative cell viability": 0.431}, {"smiles": "Cc1nc(Nc2n[nH]c3c2CN(C(=O)N[C@H](CN(C)C)c2ccccc2)C3(C)C)c2sccc2n1", "relative cell viability": 0.149}, {"smiles": "CC1CC(OC(=O)C(O)c2ccccc2)CC(C)(C)C1", "note": "(centres undefined) [Cyclandelate]", "relative cell viability": 1.07}, {"smiles": "NC(=O)Nc1cc(-c2cccc(F)c2)sc1C(=O)N[C@H]1CCCNC1", "relative cell viability": 0.162}, {"smiles": "O=C(NC1CCNCC1)c1n[nH]cc1NC(=O)c1c(Cl)cccc1Cl", "relative cell viability": "0.158 and 0.144"}, {"smiles": "O=C(NC1CCOCC1)c1ccc(-c2cc(-c3c[nH]nc3-c3ccccn3)ccn2)cc1", "relative cell viability": 1.12}, {"smiles": "C#C[C@]1(OC(C)=O)CC[C@H]2[C@@H]3CCC4=C[C@@H](OC(C)=O)CC[C@@H]4[C@H]3CC[C@@]21C", "note": "[Ethynodiol diacetate]", "relative cell viability": 1.12}, {"smiles": "N#Cc1c(Oc2ccc(F)c(NC(=O)Cc3cccc(C(F)(F)F)c3)c2)ccc2nc(NC(=O)C3CC3)sc12", "relative cell viability": 0.227}, {"smiles": "CCNC(=O)c1noc(-c2cc(Cl)c(O)cc2O)c1-c1ccc(OC)cc1", "relative cell viability": 0.183}, {"smiles": "CCCCc1nc2cc(/C=C/C(=O)NO)ccc2n1CCN(CC)CC", "note": "[Pracinostat (SB939)]", "relative cell viability": 0.147}, {"smiles": "CN(C)Cc1ccc(S(=O)(=O)n2ccc(/C=C/C(=O)NO)c2)cc1", "note": "[Resminostat]", "relative cell viability": 0.59}, {"smiles": "COc1ccc(C(=O)CC(=O)c2ccc(C(C)(C)C)cc2)cc1", "note": "[Avobenzone]", "relative cell viability": 1.1}, {"smiles": "O=C(NOC[C@H](O)CO)c1ccc(F)c(F)c1Nc1ccc(I)cc1F", "relative cell viability": 0.183}, {"smiles": "O=C(NC[C@H](O)CO)c1ccncc1Nc1ccc(I)cc1F", "relative cell viability": 0.201}, {"smiles": "O=C(NOCCO)c1ccc2cncn2c1Nc1ccc(I)cc1F", "relative cell viability": 0.133}, {"smiles": "O=C(NOCC(O)CO)c1cc(Br)c(F)c(F)c1Nc1ccc(I)cc1F", "note": "(centres undefined)", "relative cell viability": 0.87}, {"smiles": "Cn1cnc2c(F)c(Nc3ccc(Br)cc3F)c(C(=O)NOCCO)cc21", "relative cell viability": 0.634}, {"smiles": "Cc1cc(C(=O)NOCCO)c(Nc2ccc(I)cc2F)n(C)c1=O", "relative cell viability": 0.141}, {"smiles": "Cc1nc2c([nH]1)-c1ccccc1N(C(=O)c1ccc(NC(=O)c3ccccc3-c3ccccc3)cc1)CC2", "note": "[Conivaptan HCl]", "relative cell viability": 0.972}, {"smiles": "CNC(=O)c1ccccc1Sc1ccc2c(/C=C/c3ccccn3)n[nH]c2c1", "note": "[Axitinib]", "relative cell viability": 0.715}, {"smiles": "COCC[n+]1c2c(n(Cc3cnccn3)c1C)C(=O)c1ccccc1C2=O", "note": "[YM155 (Sepantronium Bromide)]", "relative cell viability": 0.129}, {"smiles": "O=C(c1cncc(Br)c1)N1CCC(N2CCCC2)CC1", "relative cell viability": 1.16}, {"smiles": "COc1cc2c(cc1O)CC[C@@H]1[C@@H]2CC[C@]2(C)[C@@H](O)CC[C@@H]12", "note": "[2-Methoxyestradiol (2-MeOE2)]", "relative cell viability": 1.06}, {"smiles": "CCCCCCCCCCCCCCCCO", "note": "[1-Hexadecanol]", "relative cell viability": 1.14}, {"smiles": "C[C@@H](Nc1cc(F)cc(F)c1)c1cc(C(=O)N(C)C)cc2c(=O)cc(N3CCOCC3)oc12", "relative cell viability": 0.998}, {"smiles": "COc1ccc(Cn2ccc3ccc(C(=O)NO)cc32)cc1", "relative cell viability": 0.91}, {"smiles": "CCN(CC)CCNC(=O)c1ccc(N)cc1", "note": "[Procainamide HCl]", "relative cell viability": 0.947}, {"smiles": "CCN(CC)Cc1ccc2cc(COC(=O)Nc3ccc(C(=O)NO)cc3)ccc2c1", "note": "[Givinostat (ITF2357)]", "relative cell viability": 0.109}, {"smiles": "COc1cc(NC(=O)c2ccccn2)ccc1Cl", "relative cell viability": 1.05}, {"smiles": "CN(C)C(=S)NN=C(c1ccccn1)c1ccccn1", "relative cell viability": 0.15}, {"smiles": "CCOC(=O)[C@H](CCc1ccccc1)N[C@@H](C)C(=O)N1CCC[C@H]1C(=O)O", "note": "[Enalapril Maleate]", "relative cell viability": 1.15}, {"smiles": "CC#CC(=O)N1CC[C@@H](n2c(=O)n(-c3ccc(Oc4ccccc4)cc3)c3c(N)ncnc32)C1", "relative cell viability": 1.07}, {"smiles": "COC(=O)CC[C@H](NC(=O)[C@H](CC(=O)OC)NC(=O)OCc1ccccc1)C(=O)N[C@H](C(=O)N[C@@H](CC(=O)OC)C(=O)CF)C(C)C", "relative cell viability": 1.09}, {"smiles": "CCCCC(=O)N(Cc1ccc(-c2ccccc2-c2nnn[nH]2)cc1)[C@H](C(=O)O)C(C)C", "note": "[Valsartan]", "relative cell viability": 1.2}, {"smiles": "COc1ccc(-c2nc(N3CCOCC3)c3sc(CN(C)c4ncc(C(=O)NO)cn4)cc3n2)cn1", "relative cell viability": 0.181}, {"smiles": "Cn1cnc2c(F)c(Nc3ccc(Br)cc3Cl)c(C(=O)NOCCO)cc21", "note": "[Selumetinib (AZD6244)]", "relative cell viability": 0.616}, {"smiles": "Cc1cc(Nc2ncc(Cl)c(Nc3ccccc3S(=O)(=O)C(C)C)n2)c(OC(C)C)cc1C1CCNCC1", "relative cell viability": 0.122}, {"smiles": "COc1cc(N2CCC(N3CCN(C)CC3)CC2)ccc1Nc1ncnc(Nc2ccccc2S(=O)(=O)C(C)C)n1", "relative cell viability": 1.09}, {"smiles": "NC(=S)N/N=C/c1ncccc1N", "note": "[Triapine]", "relative cell viability": 1.02}, {"smiles": "CC(=O)Nc1nc2c(Oc3cc(-c4ccc(C(F)(F)F)cc4)ncn3)cccc2s1", "relative cell viability": 1.04}, {"smiles": "CN[C@H]1CN(c2ccc3c(=O)c(C(=O)O)cn(-c4nccs4)c3n2)C[C@@H]1OC", "note": "[Voreloxin (SNS-595)]", "relative cell viability": 0.968}, {"smiles": "CC/C(=C(\\c1ccc(O)cc1)c1ccc(OCCNC)cc1)c1ccccc1", "note": "[Endoxifen HCl]", "relative cell viability": 1.15}, {"smiles": "Oc1cc(O)c(Cl)cn1", "note": "[Gimeracil]", "relative cell viability": 1}, {"smiles": "CNC(CC(=O)O)C(=O)O", "note": "[NMDA (N-Methyl-D-aspartic acid)]", "relative cell viability": 1.15}, {"smiles": "CO[C@H]1/C=C/O[C@@]2(C)Oc3c(C)c(O)c4c(O)c(c5c(nc6cc(C)ccn65)c4c3C2=O)NC(=O)/C(C)=C\\C=C\\[C@H](C)[C@H](O)[C@@H](C)[C@@H](O)[C@@H](C)[C@H](OC(C)=O)[C@@H]1C", "note": "[Rifaximin]", "relative cell viability": 0.91}, {"smiles": "C=CCc1cc(OC)c(O)c(C(=O)NCCO)c1", "note": "[Alibendol]", "relative cell viability": 0.982}, {"smiles": "CC1(C)CC[C@]2(C(=O)O)CC[C@]3(C)C(=CC[C@@H]4[C@@]5(C)CC[C@H](O)C(C)(C)[C@@H]5CC[C@]43C)[C@@H]2C1", "note": "[Oleanolic Acid]", "relative cell viability": 1.14}, {"smiles": "C=C1C(=O)[C@]23[C@H](O)[C@H]1CC[C@H]2[C@@]12CO[C@]3(O)[C@@H](O)[C@@H]1C(C)(C)CC[C@@H]2O", "note": "[Oridonin]", "relative cell viability": 1.11}, {"smiles": "Cc1csc(-c2nnc(Nc3ccc(Oc4ncccc4-c4ccnc(N)n4)cc3)c3ccccc23)c1", "relative cell viability": 1}, {"smiles": "CCCNC(=O)Nc1ccc(Oc2ncnc3cc(OC)c(OC)cc23)cc1Cl", "relative cell viability": 1.14}, {"smiles": "CCOc1cc2ncc(C#N)c(Nc3ccc(F)c(Cl)c3)c2cc1NC(=O)/C=C/CN(C)C", "note": "[Pelitinib (EKB-569)]", "relative cell viability": 0.9}, {"smiles": "CC(=O)C1=C(O)C=C2Oc3c(C(C)=O)c(O)c(C)c(O)c3C2(C)C1=O", "note": "(single isomer, unassigned; (+)) [(+)-Usniacin]", "relative cell viability": 1.11}, {"smiles": "C[C@H]1Oc2cc(cnc2N)-c2c(nn(C)c2C#N)CN(C)C(=O)c2ccc(F)cc21", "relative cell viability": 1.14}, {"smiles": "C[C@@H](O)[C@H]1C(=O)N2C(C(=O)O)=C(S[C@@H]3CN[C@H](C(=O)N(C)C)C3)[C@H](C)[C@H]12", "note": "[Meropenem]", "relative cell viability": 1.17}, {"smiles": "CC[C@@]1(O)C(=O)OCc2c1cc1n(c2=O)Cc2cc3cc(O)ccc3nc2-1", "note": "[(S)-10-Hydroxycamptothecin]", "relative cell viability": 0.137}, {"smiles": "CCc1c2c(nc3ccc(O)cc13)-c1cc3c(c(=O)n1C2)COC(=O)[C@]3(O)CC", "relative cell viability": 0.176}, {"smiles": "CC[C@@]1(O)C(=O)OCc2c1cc1n(c2=O)Cc2cc3c(CN(C)C)c(O)ccc3nc2-1", "note": "[Topotecan HCl]", "relative cell viability": 0.556}, {"smiles": "CC(C)(C(=O)NCC(F)(F)C(F)(F)F)C(=O)N[C@@H]1C(=O)Nc2ccccc2-c2ccccc21", "relative cell viability": 1.04}, {"smiles": "C[C@]12C=CC(=O)N[C@@H]1CC[C@@H]1[C@@H]2CC[C@]2(C)[C@@H](C(=O)Nc3cc(C(F)(F)F)ccc3C(F)(F)F)CC[C@@H]12", "note": "[Dutasteride]", "relative cell viability": 1.12}, {"smiles": "O=C(COc1ccc(C(=O)c2ccccc2)cc1)NC1CCN(Cc2ccccc2)CC1", "note": "[AdipoRon]", "relative cell viability": 1.06}, {"smiles": "Cc1[nH]nc2ccc(-c3cncc(OC[C@@H](N)Cc4ccccc4)c3)cc12", "relative cell viability": 0.11}, {"smiles": "O=C(O)Cc1cc(I)c(Oc2ccc(O)c(I)c2)c(I)c1", "note": "[Tiratricol]", "relative cell viability": 0.888}, {"smiles": "CSc1nc2cc(Cl)c(Oc3cccc(Cl)c3Cl)cc2[nH]1", "note": "[Triclabendazole]", "relative cell viability": 1.14}, {"smiles": "O=C(/C=C\\n1cnc(-c2cc(C(F)(F)F)cc(C(F)(F)F)c2)n1)N1CC(F)(F)C1", "relative cell viability": 0.32}, {"smiles": "CC12CC3CC(C)(C1)CC(N)(C3)C2", "note": "[Memantine HCl]", "relative cell viability": 1.1}, {"smiles": "O=C(/C=C/c1cccc(S(=O)(=O)Nc2ccccc2)c1)NO", "note": "[Belinostat (PXD101)]", "relative cell viability": 0.149}, {"smiles": "O=C(C=Cc1ccccc1)NC(NC(=S)Nc1ccc(Cl)cc1)C(Cl)(Cl)Cl", "note": "(centres undefined)", "relative cell viability": 1.14}, {"smiles": "Cn1cc(/C=C/C(=O)c2cccc(F)c2)cc1/C=C/C(=O)NO", "relative cell viability": 1.19}, {"smiles": "COC(=O)N[C@H](C(=O)N[C@@H](Cc1ccccc1)[C@@H](O)CN(Cc1ccc(-c2ccccn2)cc1)NC(=O)[C@@H](NC(=O)OC)C(C)(C)C)C(C)(C)C", "note": "[Atazanavir Sulfate]", "relative cell viability": 0.969}, {"smiles": "Fc1cc(-c2cccc3ncc(-c4cnn(C5CCNCC5)c4)nc23)cc(F)c1CN1CCOCC1", "relative cell viability": 1.11}]}]}
